# Whole data set: some 18,000 sequences, median “log2 normalized intensity” near 0.39, cut for the highest 2% near 6.6. Only a selection was taken, and the highest values are over-represented in it overall.
# Biological target: T1, HNF4alpha2 (COS-7 nuclear extract) (Homo sapiens, UniProt P41235 1-474)
# T1 sequence: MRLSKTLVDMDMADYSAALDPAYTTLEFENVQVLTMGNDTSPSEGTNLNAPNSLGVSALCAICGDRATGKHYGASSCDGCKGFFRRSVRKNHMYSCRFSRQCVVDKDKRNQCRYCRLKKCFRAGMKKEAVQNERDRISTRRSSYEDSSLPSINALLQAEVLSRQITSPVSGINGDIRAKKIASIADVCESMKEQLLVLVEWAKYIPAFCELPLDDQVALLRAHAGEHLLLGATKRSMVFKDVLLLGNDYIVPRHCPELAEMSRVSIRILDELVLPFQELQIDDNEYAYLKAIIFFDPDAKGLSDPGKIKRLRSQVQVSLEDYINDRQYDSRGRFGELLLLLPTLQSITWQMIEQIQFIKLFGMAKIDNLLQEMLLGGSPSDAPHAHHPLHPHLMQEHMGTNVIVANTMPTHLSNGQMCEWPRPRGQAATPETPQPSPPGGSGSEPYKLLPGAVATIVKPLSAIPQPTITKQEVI
# Assay: protein-binding microarray; COS-7 nuclear extract on double-stranded Agilent 4x180k PBM; binding buffer, salt, pH and temperature not given in the material; high values mean tight binding
# Conditions: chain copies: 2; label: 3' end of strand 1 on the slide; dsDNA, one strand shown
# In short: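 COS-7 cells were transiently transfected by CaPO4 with an expression vector for a human HNF4α isoform, and nuclear extracts were prepared from them. The extracts were applied to a custom Agilent SurePrint G3 4x180k array of double-stranded ~60-nt oligonucleotides, with ~44,000 test sequences spotted in quadruplicate. An Agilent G2565CA scanner imaged bound HNF4α at 2-µm resolution. Binding signal is the background-corrected, normalized gProcessedSignal from Agilent software.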
row,Sequence,binding signal [log2 normalized intensity]
1,CTGGACTTTGGCTGCAAAATTTGAACAAAAGCCTAGGGAGATTAGAGTATCGGTCGA,1.55
2,TACTGAAAATGACCTTTGTTCCCTGCACTTGCCTAGGGAGATTAGAGTATCGGTCGA,7.15
3,TACAGAATTCTCATGGAGGACTTTGGCCTTGCCTAGGGAGATTAGAGTATCGGTCGA,7.11
4,ATCAGTGTACCTGTCCCTACTCAATTATCAGCCTAGGGAGATTAGAGTATCGGTCGA,-0.287
5,AGAATGAGACCTGCTAGGCTGCATTCTCTGGCCTAGGGAGATTAGAGTATCGGTCGA,-0.977
6,AAGATGGGCATTAGGTGGACAGGGGTGTGTGCCTAGGGAGATTAGAGTATCGGTCGA,1.78
7,TGAGGCCCCAGTGTCAATTCTCATTCATCCGCCTAGGGAGATTAGAGTATCGGTCGA,-0.225
8,TGGGCCCACAGATGATCAAAGGTCAGTCTTGCCTAGGGAGATTAGAGTATCGGTCGA,6.53
9,ATCTCTAAGCTACTGAAAATGACCTTTGTTGCCTAGGGAGATTAGAGTATCGGTCGA,6.11
10,CCCTAATTACATATTAACCTTTGCCCCAGCGCCTAGGGAGATTAGAGTATCGGTCGA,6.63
11,TCCCACTAGGTGGCGCTGTTGACCTTGAAAGCCTAGGGAGATTAGAGTATCGGTCGA,3.09
12,CAGATGGATTGATAGACTTATCTCAGCCTGGCCTAGGGAGATTAGAGTATCGGTCGA,-0.761
13,TGACAAGCAAACACAAACTATGACCTTTGAGCCTAGGGAGATTAGAGTATCGGTCGA,8.49
14,GAAGGAGCACCAATGACCTTTGACCCTTCTGCCTAGGGAGATTAGAGTATCGGTCGA,11.1
15,GTCACCCTCCCCGCCACCCCCCAGAGGGCCGCCTAGGGAGATTAGAGTATCGGTCGA,6.08
16,CCCCTTCTTAACATCAGAAGTTGGACTTTGGCCTAGGGAGATTAGAGTATCGGTCGA,7.59
17,ATGCAAAGCCCTGGCTGACCTTTAGCCTGGGCCTAGGGAGATTAGAGTATCGGTCGA,6.54
18,CCTTGACACATCTGATTAGAGGCTCAGGTAGCCTAGGGAGATTAGAGTATCGGTCGA,-0.794
19,GCATGGAATGACTTTGGGGAAATGACCTTTGCCTAGGGAGATTAGAGTATCGGTCGA,7.23
20,CTGCTTGATAGCCATCTGGTGGACTTTGCTGCCTAGGGAGATTAGAGTATCGGTCGA,5.26
21,ATGAGATACCCATTCACATGACCTTTGTCCGCCTAGGGAGATTAGAGTATCGGTCGA,8.34
22,TGGACTTTGAACCTCTCTTCTTTTTCGTCTGCCTAGGGAGATTAGAGTATCGGTCGA,6.71
23,TTGCACCAGTTTCTCAACAGACCCCTGAATGCCTAGGGAGATTAGAGTATCGGTCGA,2.27

row,Sequence,binding signal [log2 normalized intensity]
1,AAAGGGCAAAGGTCAGCTCATTCCCTAGGGGCCTAGGGAGATTAGAGTATCGGTCGA,6.27
2,TATCTTGTGACCTTTGACTCATTATCCCCCGCCTAGGGAGATTAGAGTATCGGTCGA,6.24
3,GCCCCTGGCTGGGCCCTGACCTCAAGTGACGCCTAGGGAGATTAGAGTATCGGTCGA,1.91
4,GGGCATGGACTTTGGAATTAAGGAGATTTGGCCTAGGGAGATTAGAGTATCGGTCGA,4.96
5,AATGGGCAAAGGTCACAAGAGGTGCTGTGTGCCTAGGGAGATTAGAGTATCGGTCGA,4.69
6,CGGGTATGTGGGGCGTGTGTTAGACTTTGGGCCTAGGGAGATTAGAGTATCGGTCGA,4.22
7,AAAAAACCCTAGAGATGTACACAGTTCAAAGCCTAGGGAGATTAGAGTATCGGTCGA,-0.874
8,TTTTAAAATAGATAAGTCCCTAAGAGGAATGCCTAGGGAGATTAGAGTATCGGTCGA,-0.74
9,GTCTAATTGTGCTGAGAGAGTCCTTGTTTGGCCTAGGGAGATTAGAGTATCGGTCGA,1.63
10,CTTGTCTTATCAGCAGGGTCTTTTTGACCTGCCTAGGGAGATTAGAGTATCGGTCGA,4.38
11,ATTGGCTTGGCTGTGTCCCTTGACCAAAGGGCCTAGGGAGATTAGAGTATCGGTCGA,2.07
12,TTAATGTGCTTGTCTGACTGCTGCCAAAGGGCCTAGGGAGATTAGAGTATCGGTCGA,-0.631
13,CAGAAAAATGGAGCAGCTCTGTATTGAGATGCCTAGGGAGATTAGAGTATCGGTCGA,-0.99
14,GCAGTGAGGGTGGGTTCAAAGGTCAGAAAAGCCTAGGGAGATTAGAGTATCGGTCGA,7.95
15,CACTGGGGTCATGGAGCTGGAGGGCAAAGGGCCTAGGGAGATTAGAGTATCGGTCGA,3.25
16,ACTTCAAAGGGTGTTGTGACTACCTGGTTAGCCTAGGGAGATTAGAGTATCGGTCGA,0.524
17,CTTGGCTGTGTCCCTTGACCAAAGGTCACTGCCTAGGGAGATTAGAGTATCGGTCGA,6.77
18,ACACAATATTATGTTTTGTTATCTGTGCCAGCCTAGGGAGATTAGAGTATCGGTCGA,1.17
19,AGTACCTCTCAAAAATCTCACTCACCCTAAGCCTAGGGAGATTAGAGTATCGGTCGA,-0.279
20,TGAAGCGACCCCTCGAGGCAACCTTTGACCGCCTAGGGAGATTAGAGTATCGGTCGA,8.54
21,TTCCCTTGGAATGCCAGATGACCTTTGCCCGCCTAGGGAGATTAGAGTATCGGTCGA,9.88
22,TCTCGCTGCTTCGGCCTTTGACCTCGTGATGCCTAGGGAGATTAGAGTATCGGTCGA,6.52
23,GACCTTTGAACACCACAAGTTTGAACTGCAGCCTAGGGAGATTAGAGTATCGGTCGA,5.05

row,Sequence,binding signal [log2 normalized intensity]
1,TTGTGAGTCCAAAGGTCAGCCGGGGAAGGTGCCTAGGGAGATTAGAGTATCGGTCGA,6.71
2,AACACAGGTGACCTTTGCTCCGGTTCCCAAGCCTAGGGAGATTAGAGTATCGGTCGA,6.26
3,CATCTACCAGCGTAATTCTGGCTCTTTGAGGCCTAGGGAGATTAGAGTATCGGTCGA,0.87
4,AGATTACTTCAAGGCTGGAGTTCACTCCCAGCCTAGGGAGATTAGAGTATCGGTCGA,-0.354
5,AGAATATTAGATGATAAGGGTGAAAAGATAGCCTAGGGAGATTAGAGTATCGGTCGA,-0.989
6,TTTGCAACCTTTGATAACCTACAACCTTCTGCCTAGGGAGATTAGAGTATCGGTCGA,0.304
7,CATGCAATCACACTAATCTGTCAGAAAACCGCCTAGGGAGATTAGAGTATCGGTCGA,-0.731
8,AATTCTCATGGAGGACTTTGGCCTTTTGTGGCCTAGGGAGATTAGAGTATCGGTCGA,5.77
9,GCAGTTCCTGATCTTTGACCTGGAGCATGAGCCTAGGGAGATTAGAGTATCGGTCGA,4.61
10,AGCAGATGGCCAGCCTTTGGACTTTGAACTGCCTAGGGAGATTAGAGTATCGGTCGA,10.7
11,CCTTTACCCTGACCTGTCAAGCAATGATCTGCCTAGGGAGATTAGAGTATCGGTCGA,1.25
12,AGAGCACAACCTTTGGCCGTGCATGCTTGGGCCTAGGGAGATTAGAGTATCGGTCGA,1.84
13,GGTCAAAGAGCAATCATCAAGGTGGTTTCAGCCTAGGGAGATTAGAGTATCGGTCGA,1.71
14,CTCTAACCACTTTGAAATAGTGACCTCTGCGCCTAGGGAGATTAGAGTATCGGTCGA,4.36
15,ACACAGGACTTGATCCAGGGCAAAGGTCATGCCTAGGGAGATTAGAGTATCGGTCGA,7.38
16,TCTGACCAGGCTGATTTAGCTATTTGACCTGCCTAGGGAGATTAGAGTATCGGTCGA,4.02
17,TCAAAGGTCAGAAAAAGCTGACGCCCCACCGCCTAGGGAGATTAGAGTATCGGTCGA,3.28
18,GTGGACTTTGCCTGCCCATCCCGTGGACTCGCCTAGGGAGATTAGAGTATCGGTCGA,3.88
19,GGACAATCATTGTGCAACCTGGACATTGGCGCCTAGGGAGATTAGAGTATCGGTCGA,2.08
20,AGCTGGGCCTGTGCTGGGGACAAAAGCTGAGCCTAGGGAGATTAGAGTATCGGTCGA,-0.959
21,GGGTCCTGGCAGCACCTGAAGAATTTGGACGCCTAGGGAGATTAGAGTATCGGTCGA,1.23
22,GGGCTGAGGATGAGGACTTTGGTCTTATTAGCCTAGGGAGATTAGAGTATCGGTCGA,3.74
23,ACTGTAACCTTTGCCCCCCTGGGCTCAAGCGCCTAGGGAGATTAGAGTATCGGTCGA,5.81

row,Sequence,binding signal [log2 normalized intensity]
1,GGCCAGGTGGGCTGCTCCCAGTGCCCTTTGGCCTAGGGAGATTAGAGTATCGGTCGA,3.73
2,GGATCCCATTCATGTGGGTCAACAGACAAAGCCTAGGGAGATTAGAGTATCGGTCGA,0.575
3,CTCTTCAGAATGGCCTGCCCATCCCCCCAAGCCTAGGGAGATTAGAGTATCGGTCGA,5.18
4,GACTTTGAACTTCATGTGTGGTGCAGATTCGCCTAGGGAGATTAGAGTATCGGTCGA,1.97
5,TGCTTATCAGTGTACCTGTCCCTACTCAATGCCTAGGGAGATTAGAGTATCGGTCGA,0.371
6,AGAGGGGGTTTGTTTTTTGCCCTTTGTACCGCCTAGGGAGATTAGAGTATCGGTCGA,8.01
7,TGATTTGTATGATCTTGGGTATATCCTTTAGCCTAGGGAGATTAGAGTATCGGTCGA,1.54
8,CACCTTCAGTCACACTGTTTGCGCAAACTAGCCTAGGGAGATTAGAGTATCGGTCGA,-0.824
9,CATCTTTGAAGAGCACAGGGTCAGCAGATCGCCTAGGGAGATTAGAGTATCGGTCGA,1.17
10,GTGACCTTTGCTCCAGTTCCCAATAAGTTGGCCTAGGGAGATTAGAGTATCGGTCGA,4.19
11,TCCACAGTCAAGGCCAAAGGTTAAAAATAAGCCTAGGGAGATTAGAGTATCGGTCGA,3.7
12,GAGGCAGCAAGGTCAAAGTGCGTCCTGTGGGCCTAGGGAGATTAGAGTATCGGTCGA,3.92
13,AAGTGGTATCCTGCAGTCAGTCTGATTGGTGCCTAGGGAGATTAGAGTATCGGTCGA,0.556
14,AAACCCAAGATTTGGTGTTACCTTTGGACTGCCTAGGGAGATTAGAGTATCGGTCGA,5.71
15,AACAAAAAGGGCAAAGGTCAGCTCATTCCCGCCTAGGGAGATTAGAGTATCGGTCGA,6.63
16,TGAGATAGGTACTATTATTAGAGTCCCTTTGCCTAGGGAGATTAGAGTATCGGTCGA,1.01
17,TGCCTTTGATCAGGGACCTTTGTTCCTTTAGCCTAGGGAGATTAGAGTATCGGTCGA,4.43
18,TCTCTGGGTCAAAGGTCATCGCACCGGCAGGCCTAGGGAGATTAGAGTATCGGTCGA,7.15
19,CTATGACCTTTCACCTTTTAGCTTGGCATGGCCTAGGGAGATTAGAGTATCGGTCGA,4.41
20,ACTGACCTTTGAGAGTCAACACTGAAATAGGCCTAGGGAGATTAGAGTATCGGTCGA,1.42

# Reference: publication PMC10726135, “HNF4α isoforms regulate the circadian balance between carbohydrate and lipid metabolism in the liver”
